Molecules are shown by their SMILES. Potency and affinity values are given separately.

The term IC90 denotes the concentration needed for an effect of 90%.

This assay is described as follows: M. tuberculosis growth inhibition, dose response, 7H9 media, purified and synthesized compounds, set 4 (AID 504857). It is filed as functional.

As for `Nc1c(C(=O)NC2CCCCC2)nsc1C(=O)OCC(=O)NC1CCCCC1`, the IC90 was > 71.1 µM (active).

These data come from ChEMBL document CHEMBL1201862, “PubChem BioAssay data set” (2004).
